# Data published in PubChem BioAssay (NCATS).
# Records with an inconclusive call do not appear. The source made the active and inactive calls. Unless noted, calls follow the shape of the dose curve; as a rule, active = well fitted curve in the direction sought with a large enough effect; inconclusive = small, poorly fitted or top-dose-only effect, or another doubt; inactive = no such curve, though single readings can be large; an effect the other way counts as inactive or inconclusive.
# Assays:
# [1] = Quantitative High-Throughput drug screen in 47 multiple myeloma cell lines against the NCATS MIPE library collection: PCM6_Riken cell viability assay (AID 1919870); also: nearly all actives have a fitted effect of over 30% in size; also: potency is read from the fitted curve at half-maximal effect
# In short: (§1)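 Inhibition of viability over 48 h was scored by ATP content (CellTiter-Glo) in 500-cell wells. Zero and full viability were defined by media-only and DMSO-only wells.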
# [2] = Quantitative High-Throughput drug screen in 47 multiple myeloma cell lines against the NCATS MIPE library collection: RPMI8226_ATCC cell viability assay (AID 1919871); also: nearly all actives have a fitted effect of over 30% in size; also: potency is read from the fitted curve at half-maximal effect
# In short: as §1
# [3] = Quantitative High-Throughput drug screen in 47 multiple myeloma cell lines against the NCATS MIPE library collection: OPM2_DSMZ cell viability assay (AID 1919872); also: nearly all actives have a fitted effect of over 30% in size; also: potency is read from the fitted curve at half-maximal effect
# In short: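 Relative luminescence from CellTiter-Glo served as the viability signal, referenced to DMSO-treated (100%) and cell-free medium (0%) controls. Treatment lasted 48 hours at 37C with 500 cells per well.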
# [4] = Quantitative High-Throughput drug screen in 47 multiple myeloma cell lines against the NCATS MIPE library collection: KMS11_JCRBsus cell viability assay (AID 1919873); also: nearly all actives have a fitted effect of over 50% in size; also: potency is read from the fitted curve at half-maximal effect
# In short: as §1
# [5] = Quantitative High-Throughput drug screen in 47 multiple myeloma cell lines against the NCATS MIPE library collection: KMS28BM_JCRB cell viability assay (AID 1919874); also: nearly all actives have a fitted effect of over 35% in size; also: potency is read from the fitted curve at half-maximal effect
# In short: as §1
# [6] = qHTS drug screen for cell cycle checkpoint inhibitors in PARPi-resistant BRCA-mutant ovarian cancer cell lines. (AID 1963452; calls by dose curve); settings: PEO1/OlaR viability, CellTiter-Glo luminescence, 96 h, stronger effect = lower value
# In short: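 PEO1, PEO4 and PEO1/OlaR ovarian cancer cells, 600 per well, exposed 96 h at 37C to a dilution series. Viability read by CellTiter-Glo luminescence, normalized to DMSO and empty wells; activity summarized as Z-AUC.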
# [7] = Quantitative High-Throughput drug screen in 47 multiple myeloma cell lines against the NCATS MIPE library collection: PE2_PLB cell viability assay (AID 1919869); also: nearly all actives have a fitted effect of over 35% in size; also: potency is read from the fitted curve at half-maximal effect
# In short: as §1
# [8] = qHTS profiling for inhibitors of Plasmodium falciparum proliferation (AID 504749); also: potency is read from the fitted curve at half-maximal effect;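 as to activity, negative = inhibition: 0% = DMSO vehicle and full inhibition = artemisinin control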; as to all read-outs here: nearly all actives have a fitted effect of over 60% in size; settings: P. falciparum in erythrocytes, SYBR Green DNA, 72 h; for activity, negative = inhibition: at 28.7 µM (top of the series)
# In short: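 Infected RBCs, 0.3% parasitemia/2.5% Hct final; cpd 72 h, 37 C, 5% CO2; lysis buffer with saponin/triton/SYBR Green I, o/n RT dark; FI 485/535; norm. to artemisinin (0.29 uM) and DMSO.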
# [9] = qHTS for identification of novel therapeutic agents for treatment of microphthalmiaassociated transcription factor (MiT) renal cell carcinoma (RCC) (AID 1963991); settings: CellTiter-Glo, 48 h, stronger effect = lower value;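 also: curves scaled with 100% = DMSO viability and 0% = empty wells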
# In short: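 UOK109/UOK124/UOK145 (TFE3 fusions, three partners); 500 cells/well; MIPE v4.0, 1912 cpds, 11 conc.; 48 h, 37 C; CellTiter-Glo, 15 min RT; lum. Norm.: DMSO 100%, empty 0%.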
# [10] = measured here: PEO1 parental Z-AUC
# [11] = TFE3-RCC UOK109 viability, measured here: UOK109 Z-AUC
# [12] = TFE3-RCC viability, measured here: UOK124 Z-AUC
# [13] = TFE3-RCC viability, measured here: UOK145 Z-AUC
structure (smiles),measurement,setting,value
COc1cccc2cc(-c3nc(C4CCC(C(=O)O)CC4)n4ncnc(N)c34)[nH]c12 (centres undefined),Potency,[1],1.87 µM (active)
same,Potency,[2],0.59 µM (active)
same,Potency,[3],2.96 µM (active)
same,Potency,[4],0.132 µM (active)
same,Potency,[5],1.48 µM (active)
same,Z-AUC,[6],-0.482 (inactive)
same,Z-AUC,[6]; [10],-0.688
same,Z-AUC,[6]; measured here: PEO4 Z-AUC,-0.315
CC(C)(C)OC(=O)CN(Cc1ccc(Cl)cc1)Cc1ccc([N+](=O)[O-])s1,Potency,[1],inactive
CCOc1cc(C(=O)Nc2ccc(Cl)c(-c3nc4ccccc4[nH]3)c2)cc(OCC)c1OCC,Potency,[7],8.33 µM (active)
same,Potency,[2],18.7 µM (active)
same,Potency,[5],inactive
same,Z-AUC,[6],-0.941 (inactive)
same,Z-AUC,[6]; [10],0.578
same,Z-AUC,[6]; measured here: PEO4 Z-AUC,-0.467
CCOC(=O)N[C@@H]1CC[C@@H]2[C@@H](C1)C[C@H]1C(=O)O[C@H](C)[C@H]1[C@@H]2C=Cc1ccc(-c2cccc(F)c2)cn1,Potency,[1],inactive
same,Potency,[2],18.7 µM (active)
same,Potency,[3],inactive
Nc1nc2ccc(OC(F)(F)F)cc2s1,Potency,[7],inactive
same,Potency,[3],18.7 µM (active)
same,Potency,[4],inactive
same,Potency,[5],inactive
same,Z-AUC,[6],-0.346 (inactive)
same,Z-AUC,[6]; [10],-0.387
same,Z-AUC,[6]; measured here: PEO4 Z-AUC,0.245
COc1ccc2c3n(c(=NC(=O)c4cccnc4)nc2c1OC)CCN3,Potency,[7],11.8 µM (active)
same,Z-AUC,[6],-0.738 (inactive)
same,Z-AUC,[6]; [10],-0.328
same,Z-AUC,[6]; measured here: PEO4 Z-AUC,-0.378
COc1ccc(-c2ccc3c(N4CCOCC4)nc(N4C[C@@H](C)O[C@@H](C)C4)nc3n2)cc1CO,Potency,[1],1.48 µM (active)
same,Potency,[2],0.0935 µM (active)
same,Potency,[3],1.18 µM (active)
same,Potency,[4],0.059 µM (active)
same,Potency,[5],1.32 µM (active)
same,Z-AUC,[6],1.56 (inactive)
same,Z-AUC,[6]; [10],1.12
same,Z-AUC,[6]; measured here: PEO4 Z-AUC,1.19
CC(C)C[C@H](NC(=O)[C@@H](O)[C@H](N)Cc1ccccc1)C(=O)O,Potency,[7],26.4 µM (active)
same,Potency,[2],20.9 µM (active)
same,Potency,[4],9.35 µM (active)
same,Potency,[5],16.6 µM (active)
same,Z-AUC,[6],0.8 (inactive)
same,Z-AUC,[6]; [10],0.368
same,Z-AUC,[6]; measured here: PEO4 Z-AUC,0.252
same,Potency,[8]; parasite line A,2.51 µM (active)
same,Potency,[8]; parasite line B,5.62 µM (active)
CS(=O)(=O)c1cccc(CNc2nc(Nc3ccc4c(c3)CCC(=O)N4)ncc2C(F)(F)F)c1,Potency,[1],7.43 µM (active)
same,Potency,[2],18.7 µM (active)
same,Potency,[3],20.9 µM (active)
same,Potency,[4],8.33 µM (active)
same,Potency,[5],16.6 µM (active)
same,Z-AUC,[6],-0.784 (inactive)
same,Z-AUC,[6]; [10],-1.23
same,Z-AUC,[6]; measured here: PEO4 Z-AUC,-1.25
CC(c1cc2ccccc2s1)N(O)C(N)=O (centres undefined),Potency,[1],inactive
same,Potency,[2],inactive
same,Potency,[3],inactive
same,Potency,[4],inactive
same,Potency,[5],inactive
same,Z-AUC,[6],-0.588 (inactive)
same,Z-AUC,[6]; [10],-0.0331
same,Z-AUC,[6]; measured here: PEO4 Z-AUC,-0.638
same,z-score,[9]; [11],0.403
same,z-score,[9]; [12],0.701
same,z-score,[9]; [13],0.104
same,"activity, negative = inhibition",[8]; parasite line A,3.01% (inactive)
same,"activity, negative = inhibition",[8]; parasite line B,-4.79% (inactive)
CC(=O)Oc1ccccc1C(=O)O,Potency,[1],5.26 µM (active)
same,Potency,[2],inactive
same,Potency,[3],inactive
same,Potency,[4],10.5 µM (active)
same,Potency,[5],9.35 µM (active)
same,Z-AUC,[6],0.925 (inactive)
same,Z-AUC,[6]; [10],0.885
same,Z-AUC,[6]; measured here: PEO4 Z-AUC,1.16
same,"activity, negative = inhibition",[8]; parasite line A,3.3% (inactive)
same,"activity, negative = inhibition",[8]; parasite line B,6.15% (inactive)
OC(CN1CCC(Cc2ccc(F)cc2)CC1)c1ccc(Cl)cc1 (centres undefined),Potency,[1],inactive
same,Potency,[2],inactive
same,Potency,[3],inactive
same,Potency,[4],inactive
same,z-score,[9]; [11],0.0108
same,z-score,[9]; [12],0.291
same,z-score,[9]; [13],0.245
same,"activity, negative = inhibition",[8]; parasite line A,-26.6% (inactive)
same,Potency,[8]; parasite line B,0.891 µM (active)
COc1ccc(COc2cc3oc(=O)c4cc(C(C)O)ccc4c3cc2OC)cc1 (centres undefined),Potency,[7],14.8 µM (active)
same,Potency,[2],20.9 µM (active)
same,Z-AUC,[6],1.06 (inactive)
same,Z-AUC,[6]; [10],0.636
same,Z-AUC,[6]; measured here: PEO4 Z-AUC,1.09
Cc1cc(-c2ccc(CC(=O)Nc3ccc(-c4cccnc4)cc3)cc2)ccn1,Potency,[1],11.8 µM (active)
same,Potency,[2],5.9 µM (active)
same,Potency,[3],inactive
same,Potency,[4],20.9 µM (active)
CCn1cc(C(=O)O)c(=O)c2cc(F)c(N3CCNC(C)C3)c(F)c21 (centres undefined),Potency,[1],inactive
same,Potency,[2],inactive
same,Potency,[3],inactive
same,Potency,[4],inactive
same,Potency,[5],inactive
same,Z-AUC,[6],-0.481 (inactive)
same,Z-AUC,[6]; [10],-0.703
same,Z-AUC,[6]; measured here: PEO4 Z-AUC,-0.581
same,z-score,[9]; [11],0.479
same,z-score,[9]; [12],0.345
same,z-score,[9]; [13],0.675
Cc1cc(SCc2sc(-c3ccc(C(F)(F)F)cc3)nc2C)ccc1OCC(=O)O,Potency,[1],inactive
same,Potency,[2],14.8 µM (active)
same,Potency,[3],inactive
same,Z-AUC,[6],1.25 (inactive)
same,Z-AUC,[6]; [10],0.45
same,Z-AUC,[6]; measured here: PEO4 Z-AUC,0.535
same,z-score,[9]; [11],0.936
same,z-score,[9]; [12],0.482
same,z-score,[9]; [13],0.629
O=C1[C@H](Cc2ccc(O)cc2)N2C(=O)CCN(C(=O)NCc3ccccc3)[C@H]2CN1Cc1cccc2ccccc12,Potency,[7],4.69 µM (active)
same,Potency,[4],1.66 µM (active)
same,Z-AUC,[6],0.428 (inactive)
same,Z-AUC,[6]; [10],0.318
same,Z-AUC,[6]; measured here: PEO4 Z-AUC,0.0223
Cc1c(C)c2c(c(C)c1O)CCC(C)(COc1ccc(CC3SC(=O)NC3=O)cc1)O2 (centres undefined),Potency,[1],20.9 µM (active)
same,Potency,[2],inactive
same,Potency,[3],inactive
same,Potency,[5],inactive
same,Z-AUC,[6],0.635 (inactive)
same,Z-AUC,[6]; [10],0.564
same,Z-AUC,[6]; measured here: PEO4 Z-AUC,0.844
same,z-score,[9]; [11],0.729
same,z-score,[9]; [12],0.103
same,z-score,[9]; [13],-0.301
same,"activity, negative = inhibition",[8]; parasite line A,-7.46% (inactive)
CNC(=O)c1ccc(C)c(-n2c(C)cc(OCc3ccc(F)cc3F)c(Br)c2=O)c1,Potency,[1],14.8 µM (active)
same,Potency,[2],inactive
same,Potency,[3],inactive
same,Potency,[5],inactive
same,Z-AUC,[6],-0.231 (inactive)
same,Z-AUC,[6]; [10],-0.585
same,Z-AUC,[6]; measured here: PEO4 Z-AUC,-0.46
same,z-score,[9]; [11],0.451
same,z-score,[9]; [12],1.43
same,z-score,[9]; [13],0.519
Nc1nc2[nH]cc(CCc3ccc(C(=O)N[C@@H](CCC(=O)O)C(=O)O)cc3)c2c(=O)[nH]1,Potency,[1],inactive
same,Potency,[2],0.264 µM (active)
same,Potency,[3],inactive
same,Potency,[4],0.59 µM (active)
same,Potency,[5],inactive
same,Z-AUC,[6],1.34 (inactive)
same,Z-AUC,[6]; [10],1.12
same,Z-AUC,[6]; measured here: PEO4 Z-AUC,1.26
